This is an account of results in PubChem BioAssay.

The source made the active and inactive calls.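 How the source made its calls, unless noted: active means RAM network inhibition above 8.4% in each of two replicates, 3 SD over the compound average; inconclusive means above 8.4% inhibition in only one replicate; inactive means 8.4% inhibition or less in each replicate.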

One experiment is described as follows: inhibitors of the yeast RAM network, pilot screen, dse1pr::URA3 reporter, 5-FOA selection (AID 869;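 active means inhibition over a set limit, the all-compound mean plus 3 SD, in both replicate runs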;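 further: 0% = DMSO wells with no growth and 100% = 10 µM 1-NA-PP1 with full growth; RAM network block rescues cells from 5-FOA so hits raise OD615 growth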). The following applies: S. cerevisiae dse1pr::URA3 5-FOA growth, OD615, 2 d; at 10 µM; stronger effect = higher value; strain carries analog-sensitive mutant Cbk1 kinase.
As a reminder, the inhibition is the relative decrease from the control value, in per cent. Turning to `Cn1c2ccc(CC(=O)O)cc2c2cc(CC(=O)O)ccc21`, the inhibition was 1.1% (inactive).
Same read-out and setting: the figure for `CS(=O)(=O)N1CCN(c2nc(-c3ccccc3)cs2)CC1` is -0.535% (inactive); for `CCOc1cc(CN2CCSCC2)ccc1O` it is 0.825% (inactive); for `Cc1cc(C)cc(OCC(O)CN2C(=O)NC(C)(C)C2=O)c1` (stereo not given) it is -0.255% (inactive).
With `O=C(NC1CCCCCCC1)c1ccc(CNc2c(N3CCOCC3)c(=O)c2=O)cc1`, the inhibition was 0.71% (inactive).
In the case of `COC(=O)C1=C(O)CSC1=Nc1cccc(C(F)(F)F)c1`, the inhibition is 0.625% (inactive).
Still for that read-out and setting: the figure for `COc1cccc(C2c3c(oc4cc(C)c(C)cc4c3=O)C(=O)N2CCCN(C)C)c1` (stereo not given) is 0.885% (inactive); for `CCOC(=O)c1ccc(NC(=O)NCCN2CCCCC2)cc1` it is 1.49% (inactive).
Still for that read-out and setting: in the case of `COc1ccc(-c2nnc3ccc(SCC(=O)N4CCCC4)nn23)cc1` it was 1.44% (inactive); in that of `CC(=O)c1cc(F)c(N2CCN(CCC#N)CC2)cc1C`, 0.35% (inactive).
On the same count and under the same terms, the figure for `COc1ccc(-n2c(Cn3c(=O)sc4ccccc43)nnc2SCC(=O)N2CCOCC2)cc1` is 0.235% (inactive); for `CCOC(=O)c1c(NC(=O)c2cc(C3CC3)on2)sc2c1CCCC2` it is 1.49% (inactive); for `CCOc1ccccc1C(=O)Nc1nnc(C(C)C)s1` it is 0.55% (inactive).
Consider `COc1ccccc1N1CCN(C(=O)CCCC2=NS(=O)(=O)c3ccccc3N2)CC1`, for which the inhibition was 1.4% (inactive).
Regarding `O=C(O)CC1C(=O)NCCN1Cc1ccc(F)c(F)c1` (stereo not given), the inhibition was 3.32% (inactive).
On the same count and under the same terms, the figure for `CCc1ccccc1S(=O)(=O)Cc1ccc(C(=O)NC(C)C)o1` is 1.24% (inactive); for `Cc1cc(Nc2ccc(Br)c(C)c2)n2nc(C)nc2n1` it is 0.65% (inactive).
`O=C(O)CCc1ccc(-c2cccs2)n1NC(=O)c1ccc(Cl)cc1`: the inhibition was 0.29% (inactive).
On the same count and under the same terms, in the case of `CCC(=O)N1CC2(C)CN(C(=O)CC)CC(C)(C1)C2` it was 1.59% (inactive); in that of `O=C(Cc1cc(=O)[nH]c(=O)[nH]1)N1CCN(C(=O)c2ccco2)CC1`, 0.59% (inactive).
As for `CCCCc1ccc(Nc2ncnc3nc[nH]c23)cc1`, the inhibition was -0.1% (inactive).
Same read-out and setting: in the case of `O=C1c2ccccc2C(O)N1c1ccc(Cl)cc1` (stereo not given) it was 0.58% (inactive); in that of `CN(C)c1ccc(C2N3CC4(C)CN2CC(C)(C3)C4O)cc1` (stereo not given), 2.33% (inactive).
For the compound `COc1cc2c(c(O)c1OC)C(=O)C(OC)CCC2` (stereo not given), the inhibition was 0.275% (inactive).
Same read-out and setting: in the case of `CCCC(=O)NCCCc1nc2ccccc2[nH]1` it was 1.45% (inactive); in that of `COc1cc(OC)cc(OCC(O)Cn2cnc3cc(C)c(C)cc32)c1` (stereo not given), 1.33% (inactive); in that of `CCCc1cc(C(=O)NCc2ccc(OC)cc2)no1`, 1.78% (inactive).
Regarding `O=C(NCCCN1CCCC1=O)c1ccccc1NS(=O)(=O)c1ccc(F)cc1`, the inhibition is 1.57% (inactive).
In the case of `CCc1nnc(NC(=O)c2ccc(S(=O)(=O)N3CCOCC3)cc2)s1`, the inhibition was 1.92% (inactive).
Turning to `COc1cccc(C(c2sc3ncnn3c2O)N2CCc3ccccc3C2)c1` (stereo not given), the inhibition is 1.8% (inactive).
Still for that read-out and setting: in the case of `COc1cccc(-n2c(Cc3cc(=O)[nH]c(=O)[nH]3)nnc2SCC(=O)N2CCCCCC2)c1` it was -0.735% (inactive); in that of `Cn1c(CSc2nc3ccccc3s2)n[nH]c1=S`, 0.23% (inactive).
For `O=C(CN1CCOCC1)Nc1cc(Cl)ccc1Cl`, the inhibition was 2.6% (inactive).
The same measure, in the same setting: in the case of `CC(=O)N1CCc2c(sc(NC(=O)CN3C(=O)CCC3=O)c2C(N)=O)C1` it was 1.53% (inactive).
Same read-out and setting: in the case of `Cc1cc(Nc2ccc(F)cc2C)n2ncnc2n1` it was 1.8% (inactive); in that of `COc1ccccc1CNC(=O)CS(=O)Cc1nc(-c2ccccc2C)oc1C` (stereo not given), 1.66% (inactive); in that of `Cc1nc2sc(C(c3ccccc3)N3CCN(CCO)CC3)c(O)n2n1` (stereo not given), 1.32% (inactive).
Still for that read-out and setting: in the case of `CC1(C)Cc2c(C#N)c(NCCCO)nc(-c3ccccc3)c2CO1` it was 0.25% (inactive); in that of `CN1CCc2c(sc(NC(=O)c3ccc(S(=O)(=O)N4CCOCC4)cc3)c2C(N)=O)C1`, -0.19% (inactive).
For `COc1ccc(C)c(S(=O)(=O)Nc2ccc(OCC(=O)O)cc2)c1`, the inhibition is 0.345% (inactive).

A further experiment is described as follows: RAM signaling pathway blockade in yeast – S. cerevisiae, Pdr1DBD-CYC8 efflux-inhibited sensitized strain, primary screen (AID 1298).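 Further: 0% = DMSO untreated cells without growth and 100% = 10 µM 1-NA-PP1 full growth; higher means more yeast growth rescued from 5-FOA killing.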 Conditions: S. cerevisiae cbk1-as DSE1-URA3 strain, 5-FOA growth OD615, 2 d; at 50 µM; stronger effect = higher value.
Regarding `Cn1c2ccc(CC(=O)O)cc2c2cc(CC(=O)O)ccc21`, the RAM network inhibition was 0.98% (inactive).
For the compound `CS(=O)(=O)N1CCN(c2nc(-c3ccccc3)cs2)CC1`, the RAM network inhibition was -0.16% (inactive).
The same measure, in the same setting: the figure for `CCOc1cc(CN2CCSCC2)ccc1O` is 4.67% (inactive); for `Cc1cc(C)cc(OCC(O)CN2C(=O)NC(C)(C)C2=O)c1` (stereo not given) it is 2.26% (inactive).
Consider `O=C(NC1CCCCCCC1)c1ccc(CNc2c(N3CCOCC3)c(=O)c2=O)cc1`, for which the RAM network inhibition was 0.92% (inactive).
As to `COC(=O)C1=C(O)CSC1=Nc1cccc(C(F)(F)F)c1`, the RAM network inhibition is 3.1% (inactive).
For `COc1cccc(C2c3c(oc4cc(C)c(C)cc4c3=O)C(=O)N2CCCN(C)C)c1` (stereo not given), the RAM network inhibition is 1.83% (inactive).
Turning to `CCOC(=O)c1ccc(NC(=O)NCCN2CCCCC2)cc1`, the RAM network inhibition was 3.62% (inactive).
The same measure, in the same setting: the figure for `COc1ccc(-c2nnc3ccc(SCC(=O)N4CCCC4)nn23)cc1` is 0.16% (inactive); for `CC(=O)c1cc(F)c(N2CCN(CCC#N)CC2)cc1C` it is 0.47% (inactive).
Still for that read-out and setting: the figure for `COc1ccc(-n2c(Cn3c(=O)sc4ccccc43)nnc2SCC(=O)N2CCOCC2)cc1` is 1.66% (inactive); for `CCOC(=O)c1c(NC(=O)c2cc(C3CC3)on2)sc2c1CCCC2` it is 8.09% (inactive).
On the same count and under the same terms, in the case of `CCOc1ccccc1C(=O)Nc1nnc(C(C)C)s1` it was 2.24% (inactive); in that of `COc1ccccc1N1CCN(C(=O)CCCC2=NS(=O)(=O)c3ccccc3N2)CC1`, -0.58% (inactive).
For the compound `O=C(O)CC1C(=O)NCCN1Cc1ccc(F)c(F)c1` (stereo not given), the RAM network inhibition was -0.21% (inactive).
Still for that read-out and setting: the figure for `CCc1ccccc1S(=O)(=O)Cc1ccc(C(=O)NC(C)C)o1` is 3.36% (inactive).
For the compound `Cc1cc(Nc2ccc(Br)c(C)c2)n2nc(C)nc2n1`, the RAM network inhibition is 6.84% (inactive).
Same read-out and setting: in the case of `O=C(O)CCc1ccc(-c2cccs2)n1NC(=O)c1ccc(Cl)cc1` it was -0.58% (inactive); in that of `CCC(=O)N1CC2(C)CN(C(=O)CC)CC(C)(C1)C2`, -0.16% (inactive).
Same read-out and setting: the figure for `O=C(Cc1cc(=O)[nH]c(=O)[nH]1)N1CCN(C(=O)c2ccco2)CC1` is 1.53% (inactive).
On the same count and under the same terms, in the case of `CCCCc1ccc(Nc2ncnc3nc[nH]c23)cc1` it was 1.66% (inactive); in that of `O=C1c2ccccc2C(O)N1c1ccc(Cl)cc1` (stereo not given), 1.49% (inactive); in that of `CN(C)c1ccc(C2N3CC4(C)CN2CC(C)(C3)C4O)cc1` (stereo not given), 2.42% (inactive).
For the compound `COc1cc2c(c(O)c1OC)C(=O)C(OC)CCC2` (stereo not given), the RAM network inhibition was -0.62% (inactive).
Still for that read-out and setting: the figure for `CCCC(=O)NCCCc1nc2ccccc2[nH]1` is 2.55% (inactive).
Consider `COc1cc(OC)cc(OCC(O)Cn2cnc3cc(C)c(C)cc32)c1` (stereo not given), for which the RAM network inhibition is -0.82% (inactive).
As for `CCCc1cc(C(=O)NCc2ccc(OC)cc2)no1`, the RAM network inhibition was -0.68% (inactive).
Same read-out and setting: in the case of `O=C(NCCCN1CCCC1=O)c1ccccc1NS(=O)(=O)c1ccc(F)cc1` it was 5.37% (inactive); in that of `CCc1nnc(NC(=O)c2ccc(S(=O)(=O)N3CCOCC3)cc2)s1`, 9.48% (inactive).
Take `COc1cccc(C(c2sc3ncnn3c2O)N2CCc3ccccc3C2)c1` (stereo not given): the RAM network inhibition is 11.3% (inactive).
The same measure, in the same setting: the figure for `COc1cccc(-n2c(Cc3cc(=O)[nH]c(=O)[nH]3)nnc2SCC(=O)N2CCCCCC2)c1` is 7.07% (inactive); for `Cn1c(CSc2nc3ccccc3s2)n[nH]c1=S` it is 0.95% (inactive); for `O=C(CN1CCOCC1)Nc1cc(Cl)ccc1Cl` it is 1.66% (inactive).
The same measure, in the same setting: in the case of `CC(=O)N1CCc2c(sc(NC(=O)CN3C(=O)CCC3=O)c2C(N)=O)C1` it was 2.93% (inactive).
Still for that read-out and setting: the figure for `Cc1cc(Nc2ccc(F)cc2C)n2ncnc2n1` is 5.54% (inactive); for `COc1ccccc1CNC(=O)CS(=O)Cc1nc(-c2ccccc2C)oc1C` (stereo not given) it is 2.33% (inactive).
Regarding `Cc1nc2sc(C(c3ccccc3)N3CCN(CCO)CC3)c(O)n2n1` (stereo not given), the RAM network inhibition is 4.51% (inactive).
On to `CC1(C)Cc2c(C#N)c(NCCCO)nc(-c3ccccc3)c2CO1`, for which the RAM network inhibition is -0.94% (inactive).
Same read-out and setting: the figure for `CN1CCc2c(sc(NC(=O)c3ccc(S(=O)(=O)N4CCOCC4)cc3)c2C(N)=O)C1` is 7.28% (inactive).
As to `COc1ccc(C)c(S(=O)(=O)Nc2ccc(OCC(=O)O)cc2)c1`, the RAM network inhibition is -1.4% (inactive).
